The full list was thinned out, with hits kept by preference.
Tb PYK inh = blocks Trypanosoma brucei pyruvate kinase | Q57TT1 | TbPYK enzyme, Kinase-Glo Plus ATP luminescence, 45 min | Potency, µM (highest dose often 76.8 µM), without a hit: at the top dose activity, negative = inhibition, actives largely listed as inhibitors | hit rate 0.12% among 410,000; active means well fitted curve in the direction sought with a large enough effect; inconclusive means small, poorly fitted or top-dose-only effect, or another doubt; inactive means no such curve, though single readings can be large; an effect the other way counts as inactive or inconclusive; further: potency means the concentration at half of the fitted maximal effect; on the % scale 0 is the no-effect control and ±100 the full control effect; nearly all actives have a fitted effect of over 50% in size
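Activity of T. brucei pyruvate kinase was followed by Kinase-Glo Plus luminescence after the enzyme reacted 45 min at room temperature with 130 uM ADP (final) and substrate. Test compounds were added before ADP at multiple concentrations.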
NS1 function inh = inhibitors of influenza NS1 protein function; Potency, µM (titrated, usually from 46.1 µM), for inactives: top-dose activity, positive = more growth; hit rate 0.4% among 270,000; further: potency means the concentration at half of the fitted maximal effect; actives are rising curves; nearly all actives have a fitted effect of over 50% in size
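In this qHTS, NS1 from influenza A is expressed in budding yeast, where it slows growth. Cells are switched from glucose to 2% galactose medium (pH 6.0, -URA), treated with compound, and growth recovery is read at OD600.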
Cycloheximide cs = counter-screen hit for Shiga toxin inhibitors, cycloheximide. cell reporter, cycloheximide protein synthesis inhibition counterscreen. max response, %. hit rate 12% among 300,000; in the data active means max response mostly above about 13%, no sharp cut-off; inactive means mostly below about 14%; further: read at 38.3 µM for the half of the compounds with a filed dose; 0% is about no effect
LmPK inhibitor = LmPK (Leishmania mexicana) enzyme inhibition; Q27686; purified LmPK, Kinase-Glo ATP luminescence, 1 h; Potency, µM (highest dose often 57.5 µM), for inactives: at the top dose activity change, negative = inhibition, usual class: inhibitors; hit rate 0.37% among 290,000; AID 1721; active means well fitted curve in the direction sought with a large enough effect; inconclusive means small, poorly fitted or top-dose-only effect, or another doubt; inactive means no such curve, though single readings can be large; an effect the other way counts as inactive or inconclusive; further: potency means the concentration at half of the fitted maximal effect; on the % scale 0 is the no-effect control and ±100 the full control effect
Target sequence (Q27686 whole entry, looked up): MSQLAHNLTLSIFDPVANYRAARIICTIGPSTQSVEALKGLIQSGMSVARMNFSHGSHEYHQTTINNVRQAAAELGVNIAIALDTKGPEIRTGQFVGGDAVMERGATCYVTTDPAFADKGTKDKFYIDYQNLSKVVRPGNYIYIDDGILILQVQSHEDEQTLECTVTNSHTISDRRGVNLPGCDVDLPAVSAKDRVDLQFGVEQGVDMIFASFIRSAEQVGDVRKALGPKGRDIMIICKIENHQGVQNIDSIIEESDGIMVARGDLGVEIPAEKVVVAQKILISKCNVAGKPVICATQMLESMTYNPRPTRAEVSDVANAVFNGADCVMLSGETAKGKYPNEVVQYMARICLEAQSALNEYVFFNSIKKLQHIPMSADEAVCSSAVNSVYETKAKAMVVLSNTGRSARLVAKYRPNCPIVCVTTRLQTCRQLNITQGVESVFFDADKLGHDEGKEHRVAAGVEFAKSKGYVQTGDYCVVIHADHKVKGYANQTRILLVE
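Purified LmPK (0.1 nM) converted ADP (0.1 mM) to ATP with PEP (0.5 mM) in imidazole buffer pH 7.2 with KCl and MgCl2, 1 h at room temperature. ATP was read by Kinase-Glo luminescence; data normalized to uninhibited and no-enzyme controls.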
SARS PLP yeast = inhibitors of SARS-CoV papain-like protease in yeast | AID 485353 | Potency, µM (titrated, usually from 32.9 µM), without a hit: top-dose activity, positive = growth rescue, usual class: activators | hit rate 0.19% among 330,000 | S. cerevisiae expressing SARS-CoV PLpro, growth rescue; further: potency means the concentration at half of the fitted maximal effect; 0% is about no effect; nearly all actives have a fitted effect of over 55% in size
Shiga inhibitor = Shiga toxin inhibition; AID 2315; inhibition, % at 38.7 µM; hit rate 9.2% among 290,000; Vero cells, Shiga toxin protein synthesis inhibition reporter; in the data active means inhibition mostly above about 28%, no sharp cut-off; inactive means mostly below about 43%; further: 0% is about no effect
The depositor's hits bear a star. Unless noted, the call rests on the fitted dose curve.

NS(=O)(=O)c1ccc2nc(NC(=O)c3ccc4ncsc4c3)sc2c1 was read as Tb PYK inh -5%, NS1 function inh 5%, Cycloheximide cs 9.3*, LmPK inhibitor 2%, SARS PLP yeast 0% and Shiga inhibitor 33.
Screening Cc1cc(Br)cc(C)c1OCC(=O)Nc1ccc(S(=O)(=O)Nc2ncccn2)cc1 returned Tb PYK inh -5%.
For COc1ccc(-c2noc(CN3CCC(Cc4ccccc4)CC3)n2)cc1 the results were Tb PYK inh -22%, NS1 function inh -22%, Cycloheximide cs -2, LmPK inhibitor -3%, SARS PLP yeast -6% and Shiga inhibitor -6.
For COc1cccc(C(=O)Nc2ccccc2N2CCN(C(=O)c3ccccc3)CC2)c1 the results were Tb PYK inh 0% and SARS PLP yeast -5%.
CC(=O)N1N=C(c2ccc(C)cc2)CC1c1ccco1 (centres undefined) was read as Tb PYK inh 6%, NS1 function inh -8%, Cycloheximide cs 13*, LmPK inhibitor -28%, SARS PLP yeast -2% and Shiga inhibitor 35.
Screening CN(CCc1ccccn1)C(=O)Nc1ccc(Cl)cc1 returned Tb PYK inh -9%, NS1 function inh -33%, Cycloheximide cs 32*, LmPK inhibitor -3% and Shiga inhibitor 97.
COc1ccc(/C(N)=N/OC(=O)Cc2ccc(C)cc2)cc1OC was read as Tb PYK inh 1%, NS1 function inh 2%, Cycloheximide cs 15*, LmPK inhibitor -6%, SARS PLP yeast -16% and Shiga inhibitor -5.
`O=C(COc1cccc(Oc2ccccc2)c1)Nc1ncccn1` gave Tb PYK inh -8%, NS1 function inh -37%, Cycloheximide cs 14*, LmPK inhibitor -1%, SARS PLP yeast -13% and Shiga inhibitor 29*.
`COc1ccc(OCC(O)CNC(=O)Nc2ccccc2)cc1` (centres undefined) gave Tb PYK inh 4%, NS1 function inh 0%, Cycloheximide cs -1, LmPK inhibitor 1%, SARS PLP yeast 0% and Shiga inhibitor -6.
For COc1ccc(-c2cc3ncc(C(C)=O)c(C)n3n2)cc1 the results were Tb PYK inh 7%, NS1 function inh -2%, Cycloheximide cs 28*, LmPK inhibitor -12%, SARS PLP yeast 1% and Shiga inhibitor 68*.
C/C(=N\Nc1ccc(Cl)c(C(=O)O)c1)c1cc2ccccc2o1 was read as Tb PYK inh -1%, Cycloheximide cs 80*, LmPK inhibitor 2%, SARS PLP yeast -6% and Shiga inhibitor active.
For Cc1cccn2c(=O)c(C(=O)N3CCN(c4ccccc4)CC3)cnc12 the results were Tb PYK inh 2%.
Screening COc1ccc(OCCOC(=O)c2[nH]c(C)c(C(C)=O)c2C)cc1 returned Tb PYK inh -6%, Cycloheximide cs 27*, LmPK inhibitor -9%, SARS PLP yeast -1% and Shiga inhibitor 30.
`COc1ccc(-c2nnc(SCc3ccccn3)n2C)cc1` gave Tb PYK inh -6%, NS1 function inh -4%, Cycloheximide cs 26*, LmPK inhibitor 0%, SARS PLP yeast -8% and Shiga inhibitor 45*.
CCOC(=O)/C=C/C(=O)OCC(=O)Nc1ccc([N+](=O)[O-])cc1 was read as Tb PYK inh -8%, NS1 function inh -105%, Cycloheximide cs 17*, LmPK inhibitor 2%, SARS PLP yeast -4% and Shiga inhibitor 31.
`O=C(/C=C\Nc1ccccn1)c1ccccc1` gave Tb PYK inh -16%, NS1 function inh -172%, Cycloheximide cs 17, LmPK inhibitor 13µM*, SARS PLP yeast -21% and Shiga inhibitor 55*.
Screening COc1ccc(-c2nc(C#N)c(NCc3ccccc3Cl)o2)cc1 returned Tb PYK inh 5%, NS1 function inh -8%, Cycloheximide cs 21, LmPK inhibitor 0% and Shiga inhibitor 11.
For COc1cccc(C(c2nnnn2C(C)(C)C)N2CCN(C/C=C/c3ccccc3)CC2)c1OC (centres undefined) the results were Tb PYK inh -9%.
For COc1cccc(/C=N/Nc2ccccc2C(=O)O)c1O the results were Tb PYK inh -16%, NS1 function inh -56%, Cycloheximide cs 47*, LmPK inhibitor 1%, SARS PLP yeast 0% and Shiga inhibitor 64*.

From PubChem
